Potency and outcome data for 13 compounds are collected here from PubChem BioAssay (NCATS).

Records with an inconclusive call do not appear. Active and inactive are the calls of the source. Calls follow the shape of the dose curve; as a rule, active = well fitted curve in the direction sought with a large enough effect; inconclusive = small, poorly fitted or top-dose-only effect, or another doubt; inactive = no such curve, though single readings can be large; an effect the other way counts as inactive or inconclusive.

For assay [1], the system named is MKL-1. Description: qHTS assay to identify novel small-molecules to repurpose for Merkel cell carcinoma treatment (AID 1296009). Also: nearly all actives have a fitted effect of over 60% in size. Also: potency is read from the fitted curve at half-maximal effect. The conditions noted are these: MCC and control cell lines, CellTiter-Glo viability, 72 h; series mostly up to 46 µM. In outline:
(§1)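 After compound transfer in DMSO, plates were kept 72 hr at 37 degree celsius. Luminescent ATP signal from CellTiter-Glo served as viability measure, normalized against DMSO and no-cell controls.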
On the technique in general: In qHTS, concentration-response curves come from the screen itself.

Assay [2] deals with MKL-2. Described as above. The note with it: MCC and control cell lines, CellTiter-Glo viability, 72 h; series mostly up to 46 µM. In outline:
as §1
For orientation: ATP-based viability assays read luminescence as a measure of living cells.

The test system of assay [3] is UISO. The description is as above. The conditions noted are these: MCC and control cell lines, CellTiter-Glo viability, 72 h; series mostly up to 46 µM. In outline: as §1
The test system of assay [4] is WaGa. Described as above. The note with it: MCC and control cell lines, CellTiter-Glo viability, 72 h; series mostly up to 46 µM. In outline:
as §1

Assay [5] relates to C33A. Description: Primary qHTS to identify gynecologic anti-cancer compounds using libraries of approved drugs and bioactive compounds (AID 1345084). Also: nearly all actives have a fitted effect of over 55% in size. The conditions noted are these: Gynecologic cancer cell panel viability, ATPlite luminescence, 48 h; series mostly up to 57.5 µM. In outline: (§2)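 In this quantitative HTS, cell killing is estimated from loss of ATP-dependent luciferase light. Cells see five compound concentrations over a 48 h exposure.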

For assay [6], the system named is CAOV3. Described as above. The note with it: Gynecologic cancer cell panel viability, ATPlite luminescence, 48 h; series mostly up to 57.5 µM. In outline:
as §2

The subject of assay [7] is CASKI. Described as above. The note with it: Gynecologic cancer cell panel viability, ATPlite luminescence, 48 h; series mostly up to 57.5 µM. In outline: as §2
Assay [8] deals with Es-2. Described as above. The conditions noted are these: Gynecologic cancer cell panel viability, ATPlite luminescence, 48 h; series mostly up to 57.5 µM. In outline: as §2

Take `CN(C)CCc1c[nH]c2cccc(OP(=O)(O)O)c12`: the Potency result in assay [1], in assay [2], in assay [3], in assay [4], in assay [5] and in assay [8] was “inactive” throughout. The outcome in assay [6] and in assay [7] was inactive.
For the compound `CNCC(=O)c1ccc(O)c(O)c1`, the Potency result in assay [1], in assay [2], in assay [3], in assay [4], in assay [5] and in assay [8] was “inactive” throughout. For the same compound, the compound was called inactive in assay [6] and in assay [7].
On to `CC(C)c1c(CN(C)C(C)Cc2ccccc2)n(C)n(-c2ccccc2)c1=O` (stereo not given), for which the Potency entry in assay [1], in assay [2], in assay [3], in assay [4], in assay [5] and in assay [8] was “inactive” in each case. Besides, the compound was called inactive in assay [6] and in assay [7].
Consider `NNc1ccccc1`, for which the Potency result in assay [1], in assay [2], in assay [4], in assay [5] and in assay [8] was “inactive” throughout. Further, the call in assay [6] and in assay [7] was inactive.
With `C[C@@H]1CC2=CC(=O)CC[C@@H]2[C@H]2CC[C@@]3(C)[C@@H](CC[C@]3(C)O)[C@@H]21`, the Potency result in assay [1], in assay [2], in assay [3], in assay [4], in assay [5] and in assay [8] was “inactive” each time. In addition, the compound was classed as inactive in assay [6] and in assay [7].
With `CCOP(=S)(OCC)Oc1ccc2c(C)c(Cl)c(=O)oc2c1`, the Potency result in assay [1], in assay [3], in assay [5] and in assay [8] was “inactive” each time. Moreover, the outcome in assay [6] and in assay [7] was inactive.
Turning to `CC[N+]1(CC)CCC(OC(=O)C(O)(c2ccccc2)c2ccccc2)C1` (stereo not given), the Potency entry in assay [1], in assay [2], in assay [3], in assay [4], in assay [5] and in assay [8] was “inactive” each time. Moreover, the compound was classed as inactive in assay [6] and in assay [7].
Regarding `CC(C)(C)NCC(O)c1ccccc1Cl` (stereo not given), the Potency entry in assay [1], in assay [2], in assay [3], in assay [4], in assay [5] and in assay [8] was “inactive” in each case. Also, the outcome in assay [6] and in assay [7] was inactive.
For the compound `CCN[C@H](C)Cc1cccc(C(F)(F)F)c1`, the Potency result in assay [1], in assay [2], in assay [3], in assay [4], in assay [5] and in assay [8] was “inactive” in each case. For the same compound, the compound was called inactive in assay [6] and in assay [7].
As to `COC1CC(=C(c2cccs2)c2cccs2)C[N+](C)(C)C1` (stereo not given), the Potency in assay [1] was 21.1 µM (active); in assay [2], 7.5 µM (active); in assay [4] it was 11.9 µM (active). The Potency result in assay [5] and in assay [8] was “inactive” in each case. In addition, the call in assay [6] was inactive.
As for `c1ccc(CN2CCNCC2)cc1`, the Potency entry in assay [1], in assay [2], in assay [3], in assay [4], in assay [5] and in assay [8] was “inactive” each time. Moreover, the result in assay [6] and in assay [7] was inactive.
With `C[C@]12CC[C@H]3[C@@H](CC[C@@]45O[C@H]4C(O)=C(C#N)C[C@]35C)[C@H]1CC[C@H]2O`, the Potency entry in assay [5] and in assay [8] was “inactive” throughout. The call in assay [6] and in assay [7] was inactive.
Turning to `CC(Cc1ccccc1)NCCn1cnc2c1c(=O)n(C)c(=O)n2C` (stereo not given), the Potency entry in assay [1], in assay [2], in assay [3], in assay [4], in assay [5] and in assay [8] was “inactive” throughout. Also, the compound was classed as inactive in assay [6] and in assay [7].
